Laboratory results published in PubChem BioAssay (Tox21).
Results filed as inconclusive are left out. Calls of active or inactive are those of the source. Unless noted, the call rests on the fitted dose curve; in most records, active means well fitted curve in the direction sought with a large enough effect in the repeat runs; inconclusive means weak or mixed curves; inactive means no such curve, though single readings can be large; an effect the other way counts as inactive or inconclusive.

What was measured:
[1] = target: Estrogen receptor beta (Homo sapiens) (UniProt Q92731); assay: qHTS assay to identify small molecule agonists of the estrogen receptor beta (ER-beta) signaling pathway (AID 1259377; active means well fitted activation curve with a large enough effect in the signal ratio in the repeat runs, not every such curve was filed as active; the % refers to the signal ratio)
Procedure, shortened: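 ER-beta-UAS-bla HEK293T (GripTite) cells carrying a UAS-driven beta-lactamase reporter, in medium with 2% charcoal-stripped FBS, were exposed to compounds for 16 hr at 37C; LiveBLAzer B/G FRET substrate was then added and fluorescence read after 2 hours at room temperature.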

[2] = target: Estrogen receptor beta (Homo sapiens) (UniProt Q92731); assay: qHTS assay to identify small molecule antagonists of the estrogen receptor beta (ER-beta) signaling pathway (AID 1259378; active means well fitted inhibition curve with a large enough effect in the signal ratio in the repeat runs, not every such curve was filed as active; the % refers to the signal ratio)
Procedure, shortened: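 ER-beta-UAS-bla HEK293T (GripTite) cells in 2% charcoal-stripped FBS medium were preincubated 6 hr at 37C, dosed with compound, then stimulated with 1 nM E2 (final) for 16 hr; beta-lactamase reporter read by B/G FRET fluorescence after 2 hr substrate loading.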

[3] = qHTS assay to identify small molecule agonists of the androgen receptor (AR) signaling pathway in the presence of an antagonist - cell viability counter screen (AID 1259379);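 further: MDA-kb2 human breast cancer cells carrying an MMTV luciferase reporter; series mostly up to about 92 µM; nearly all actives have a fitted effect of over 25% in size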
Procedure, shortened: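 Viability counter screen: CellTiter-Fluor fluorescence, measured in the same wells as the luciferase read-out. MDA-kb2 cells, 3,000/well, with nilutamide at 3.0uM final and compounds at 15 concentrations, 16 hr at 37C, 0% CO2.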

[4] = qHTS assay to identify small molecule agonists of the estrogen receptor beta (ER-beta) signaling pathway - cell viability counter screen (AID 1259380); further: nearly all actives have a fitted effect of over 30% in size
Procedure, shortened: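 Luminescence read-out (CellTiter-Glo, 30 min, room temp) taken in the same wells as the beta-lactamase reporter assay; ER-beta-UAS-bla HEK293T cells exposed to DMSO-dissolved compounds for 16 hr at 37C in 2% charcoal-stripped FBS medium.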

[5] = qHTS assay to identify small molecule antagonists of the estrogen receptor beta (ER-beta) signaling pathway - cell viability counter screen (AID 1259382); further: series mostly up to about 92 µM; nearly all actives have a fitted effect of over 55% in size
Procedure, shortened: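 Luminescent ATP read-out (CellTiter-Glo, 30 min, RT) taken in the same wells as the bla reporter assay. HEK293T ER-beta-UAS-bla cells in 2% charcoal-stripped FBS were exposed to compounds with 1nM E2 for 16 hr at 37C.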

[6] = target: Estrogen receptor (Homo sapiens) (UniProt P03372); assay: qHTS assay to identify small molecule agonists of the estrogen receptor alpha (ER-alpha) signaling pathway in the presence of an antagonist (AID 1259383; calls by dose curve; further: top concentration of the series differs between compounds; nearly all actives have a fitted effect of over 15% in size)
Procedure, shortened: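 Luciferase luminescence (ONE-Glo, 30min at room temperature) measured in VM7Luc4E2 cells after 22hr compound exposure at 15 concentrations, with 10.0nM ICI-182,780 final present; cells express endogenous ER-alpha and carry four EREs upstream of luciferase.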

[7] = target: Thyrotropin receptor (Homo sapiens) (UniProt P16473); assay: qHTS assay to identify small molecule antagonists of the thyroid stimulating hormone receptor (TSHR) signaling pathway (AID 1259385; calls by dose curve; further: nearly all actives have a fitted effect of over 20% in size)
Procedure, shortened: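 TSHR-HEK293 cells were plated and held 18 h at 37C/5% CO2, then given compound plus Ro20-1724 and stimulated with TSH at 1.5 ng/mL final. After 30 min at room temperature, cAMP was detected with cAMP-d2/anti-cAMP-cryptate (1 h) by fluorescence.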

[8] = qHTS assay to identify small molecule agonists of the estrogen receptor alpha (ER-alpha) signaling pathway in the presence of an antagonist - cell viability counter screen (AID 1259386);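 further: series mostly up to about 92 µM; cells exposed to compounds for 22 h at 37 °C before the viability read; nearly all actives have a fitted effect of over 30% in size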
Procedure, shortened: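 Read-out: CellTiter-Fluor fluorescence after 1hr reagent incubation, measured in the same wells as the luciferase readout. VM7Luc4E2 cells were exposed to 15 compound concentrations with 10.0nM ICI-182,780 for 22hr at 37C.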

[9] = target: Progesterone receptor (Homo sapiens) (UniProt P06401); assay: qHTS assay to identify small molecule agonists of the progesterone receptor (PR) signaling pathway (AID 1346784; calls by dose curve; further: nearly all actives have a fitted effect of over 30% in size)
Procedure, shortened: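 PR-UAS-bla HEK 293T cells carrying a UAS-driven beta-lactamase reporter were seeded in medium with 2% charcoal-stripped FBS, preincubated 6 hr at 37C, then exposed to compounds in DMSO for 16 hr; agonism was read by LiveBLAzer B/G FRET fluorescence.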

[10] = target: Progesterone receptor (Homo sapiens) (UniProt P06401); assay: qHTS assay to identify small molecule antagonists of the progesterone receptor (PR) signaling pathway (AID 1346795; active means well fitted inhibition curve with a large enough effect in the signal ratio in the repeat runs, not every such curve was filed as active; the % refers to the signal ratio)
Procedure, shortened: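 PR-UAS-bla HEK293T cells carrying a UAS-driven beta-lactamase reporter were plated in medium with 2% charcoal-stripped FBS and rested 6 hr at 37C. Compounds were added with 1 nM R5020 (final) for 16 hr, then FRET substrate loaded 2 hr at room temperature.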

[11] = qHTS assay to identify small molecule antagonists of the progesterone receptor (PR) signaling pathway - cell viability counter screen (AID 1346798); further: series mostly up to about 92 µM; nearly all actives have a fitted effect of over 50% in size
Procedure, shortened: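 PR-UAS-bla HEK293T cells in medium with 2% charcoal-stripped FBS were treated with compounds plus R5020 for 16 hr at 37C. Cell viability was then read by CellTiter-Glo luminescence after 30 min at room temperature in the same wells.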

[12] = qHTS assay to identify small molecule agonists of the progesterone receptor (PR) signaling pathway - cell viability counter screen (AID 1346799; calls by dose curve; further: nearly all actives have a fitted effect of over 45% in size)
Procedure, shortened: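 PR-UAS-bla HEK293T cells, 3,000 per well in medium with 2% charcoal-stripped FBS, were preincubated 6 hr at 37C, then exposed to compounds for 16 hr; viability was read as CellTiter-Glo luminescence after 30 min at room temperature.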

[13] = qHTS assay to identify small molecule agonists of the TGF-beta/Smad signaling pathway - cell viability counter screen (AID 1346829); further: top concentration of the series differs between compounds; nearly all actives have a fitted effect of over 45% in size
Procedure, shortened: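 In parallel with the Smad reporter read, viability of HEK 293T cells stably carrying SBE-bla is quantified by ATP luminescence following 5 hr compound treatment.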

[14] = qHTS assay to identify small molecule agonists of the TGF-beta/Smad signaling pathway (AID 1346859; active means well fitted activation curve with a large enough effect in the signal ratio in the repeat runs, not every such curve was filed as active; the % refers to the signal ratio; further: series mostly up to about 77 µM)
Procedure, shortened: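 HEK 293T cells stably carrying a beta-lactamase reporter driven by the Smad binding element were seeded overnight, exposed to DMSO-dissolved compounds for 5 hr at 37 C, 5% CO2, then loaded with FRET substrate for 2 hr at room temperature.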

[15] = target: Thyrotropin-releasing hormone receptor (Homo sapiens) (UniProt P34981); assay: qHTS assay to identify small molecule antagonists of the thyrotropin-releasing hormone receptor (TRHR) signaling pathway (AID 1346877; active means well fitted inhibition curve with a large enough effect in the repeat runs, not every such curve was filed as active; further: series mostly up to about 51 µM)
Procedure, shortened: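 HEK293/TRHR cells, 18 h, 37 °C; Ca2+ dye 2 h; cpd 5 min RT; TRH 1 nM final; fluorescence read 3 min, 1 s intervals; 15 concs, triplicate.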

[16] = target: Thyrotropin-releasing hormone receptor (Homo sapiens) (UniProt P34981); assay: qHTS assay to identify small molecule agonists of the thyrotropin-releasing hormone receptor (TRHR) signaling pathway (AID 1346891; calls by dose curve; further: series mostly up to about 58 µM)
Procedure, shortened: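 TRHR-expressing HEK293 cells were plated 18 h at 37 °C/5% CO2, loaded with calcium dye 2 h at 37 °C, then given compound in DMSO; fluorescence was read kinetically for 3 min at 1 s intervals.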

[17] = Human pregnane X receptor (PXR) small molecule agonists, qHTS cell viability counter screen (AID 1346977); further: nearly all actives have a fitted effect of over 50% in size
Procedure, shortened: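 PXR-Luc HepG2 cells in medium with 5% charcoal-stripped FBS were pre-incubated 5hr, then exposed to compounds for 24hr at 37C. Viability was read in the same wells by CellTiter-Fluor fluorescence, reagent added after 23hr with a 1hr incubation.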

[18] = qHTS assay to identify small molecule agonists or antagonists of the thyroid stimulating hormone receptor (TSHR) signaling pathway - wild type cell line counter screen (AID 1259384; calls by dose curve)
Procedure, shortened: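 Wild-type HEK293 cells were plated 18 h at 37 C/5% CO2, pin-dosed with compound plus Ro20-1724 medium, held 30 min at room temperature, then given cAMP-d2 and anti-cAMP-cryptate; fluorescence was read after 1 h. Fifteen concentrations, triplicate.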

[19] = qHTS assay to identify small molecule antagonists of the TGF-beta/Smad signaling pathway - cell viability counter screen (AID 1346824); further: nearly all actives have a fitted effect of over 50% in size
Procedure, shortened: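 SBE-bla HEK 293T cells were plated overnight at 37 C, then given compounds in DMSO plus TGF-beta1 (added as 0.25 ng/mL solution) for 5 hr. After the bla read, CellTiter-Glo was added to the same wells and luminescence read after 30 min at room temperature.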

Measured: Potency

Chain of Estrogen receptor beta (Homo sapiens) (Q92731 whole entry, looked up): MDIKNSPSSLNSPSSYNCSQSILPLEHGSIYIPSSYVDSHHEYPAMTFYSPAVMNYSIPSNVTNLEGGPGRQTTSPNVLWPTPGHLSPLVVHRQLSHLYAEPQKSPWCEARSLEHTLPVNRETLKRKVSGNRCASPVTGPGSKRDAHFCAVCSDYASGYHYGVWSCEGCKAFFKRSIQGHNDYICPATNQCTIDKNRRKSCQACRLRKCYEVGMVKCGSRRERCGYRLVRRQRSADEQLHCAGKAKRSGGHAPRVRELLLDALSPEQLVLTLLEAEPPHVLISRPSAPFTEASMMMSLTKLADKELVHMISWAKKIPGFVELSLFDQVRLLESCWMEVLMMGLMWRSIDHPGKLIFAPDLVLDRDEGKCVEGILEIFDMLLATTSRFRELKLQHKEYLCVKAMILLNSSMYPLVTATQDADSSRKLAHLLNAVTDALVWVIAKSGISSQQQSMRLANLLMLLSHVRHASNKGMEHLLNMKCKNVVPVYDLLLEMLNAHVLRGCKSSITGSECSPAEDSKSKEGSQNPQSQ
Chain of Estrogen receptor (Homo sapiens) (P03372 whole entry, looked up): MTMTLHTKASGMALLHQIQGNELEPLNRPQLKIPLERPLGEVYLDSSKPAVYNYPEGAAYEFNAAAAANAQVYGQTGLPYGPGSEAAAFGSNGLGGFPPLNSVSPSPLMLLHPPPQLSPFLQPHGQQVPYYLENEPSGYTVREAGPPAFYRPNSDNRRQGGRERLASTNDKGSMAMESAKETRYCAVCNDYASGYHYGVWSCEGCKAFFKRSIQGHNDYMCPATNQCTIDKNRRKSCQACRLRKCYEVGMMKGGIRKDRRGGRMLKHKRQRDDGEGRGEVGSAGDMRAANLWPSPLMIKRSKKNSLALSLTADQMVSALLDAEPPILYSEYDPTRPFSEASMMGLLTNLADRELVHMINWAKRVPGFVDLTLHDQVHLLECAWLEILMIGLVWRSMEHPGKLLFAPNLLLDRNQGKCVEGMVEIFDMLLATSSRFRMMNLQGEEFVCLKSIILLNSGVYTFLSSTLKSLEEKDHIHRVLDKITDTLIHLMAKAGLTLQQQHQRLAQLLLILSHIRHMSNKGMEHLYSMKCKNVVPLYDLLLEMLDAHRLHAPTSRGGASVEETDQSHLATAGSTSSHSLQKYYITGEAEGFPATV
Chain of Progesterone receptor (Homo sapiens) (P06401 whole entry, looked up): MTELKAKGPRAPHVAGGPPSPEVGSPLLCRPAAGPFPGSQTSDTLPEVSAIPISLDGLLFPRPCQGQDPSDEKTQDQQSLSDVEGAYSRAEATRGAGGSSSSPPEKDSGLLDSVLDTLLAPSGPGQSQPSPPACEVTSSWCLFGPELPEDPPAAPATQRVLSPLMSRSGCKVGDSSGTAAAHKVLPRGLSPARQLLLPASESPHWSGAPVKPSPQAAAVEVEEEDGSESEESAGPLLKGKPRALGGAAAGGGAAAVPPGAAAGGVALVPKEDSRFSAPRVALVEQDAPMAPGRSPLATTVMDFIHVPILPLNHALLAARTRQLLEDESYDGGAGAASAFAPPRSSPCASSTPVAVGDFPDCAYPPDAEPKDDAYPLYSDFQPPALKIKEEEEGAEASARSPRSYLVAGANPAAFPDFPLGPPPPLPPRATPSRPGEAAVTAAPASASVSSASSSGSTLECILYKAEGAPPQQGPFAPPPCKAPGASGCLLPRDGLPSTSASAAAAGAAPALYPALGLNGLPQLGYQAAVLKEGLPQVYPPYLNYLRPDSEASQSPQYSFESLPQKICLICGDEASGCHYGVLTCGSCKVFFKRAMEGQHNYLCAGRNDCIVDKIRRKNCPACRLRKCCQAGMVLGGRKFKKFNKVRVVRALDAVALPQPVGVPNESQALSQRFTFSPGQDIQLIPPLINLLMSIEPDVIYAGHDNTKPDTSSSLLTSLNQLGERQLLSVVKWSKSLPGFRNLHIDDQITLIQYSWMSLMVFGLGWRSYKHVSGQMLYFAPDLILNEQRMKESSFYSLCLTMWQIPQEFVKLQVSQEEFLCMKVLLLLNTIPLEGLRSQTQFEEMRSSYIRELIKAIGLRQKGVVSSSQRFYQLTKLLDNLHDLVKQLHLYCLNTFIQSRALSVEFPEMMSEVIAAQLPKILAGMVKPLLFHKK
Chain of Thyrotropin receptor (Homo sapiens) (P16473 whole entry, looked up): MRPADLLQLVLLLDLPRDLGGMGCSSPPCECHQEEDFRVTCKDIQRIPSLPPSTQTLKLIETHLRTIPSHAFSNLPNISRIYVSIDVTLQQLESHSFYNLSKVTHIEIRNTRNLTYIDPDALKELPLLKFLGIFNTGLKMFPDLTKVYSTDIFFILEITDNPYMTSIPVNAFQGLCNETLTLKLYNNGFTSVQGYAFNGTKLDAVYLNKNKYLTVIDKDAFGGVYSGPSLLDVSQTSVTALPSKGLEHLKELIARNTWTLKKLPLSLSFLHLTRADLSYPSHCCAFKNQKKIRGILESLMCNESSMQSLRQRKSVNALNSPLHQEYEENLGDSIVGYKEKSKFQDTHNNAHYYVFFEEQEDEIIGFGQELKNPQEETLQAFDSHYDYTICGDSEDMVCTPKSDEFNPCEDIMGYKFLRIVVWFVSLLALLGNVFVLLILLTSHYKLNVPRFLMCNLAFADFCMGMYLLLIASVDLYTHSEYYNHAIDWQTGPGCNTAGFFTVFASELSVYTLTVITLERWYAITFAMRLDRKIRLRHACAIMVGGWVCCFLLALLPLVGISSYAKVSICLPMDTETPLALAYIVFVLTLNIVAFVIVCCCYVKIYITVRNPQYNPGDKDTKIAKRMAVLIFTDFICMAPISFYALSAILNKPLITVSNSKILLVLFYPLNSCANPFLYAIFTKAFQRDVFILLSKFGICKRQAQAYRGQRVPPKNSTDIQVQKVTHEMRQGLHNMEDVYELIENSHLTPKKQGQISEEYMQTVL
Chain of Thyrotropin-releasing hormone receptor (Homo sapiens) (P34981 whole entry, looked up): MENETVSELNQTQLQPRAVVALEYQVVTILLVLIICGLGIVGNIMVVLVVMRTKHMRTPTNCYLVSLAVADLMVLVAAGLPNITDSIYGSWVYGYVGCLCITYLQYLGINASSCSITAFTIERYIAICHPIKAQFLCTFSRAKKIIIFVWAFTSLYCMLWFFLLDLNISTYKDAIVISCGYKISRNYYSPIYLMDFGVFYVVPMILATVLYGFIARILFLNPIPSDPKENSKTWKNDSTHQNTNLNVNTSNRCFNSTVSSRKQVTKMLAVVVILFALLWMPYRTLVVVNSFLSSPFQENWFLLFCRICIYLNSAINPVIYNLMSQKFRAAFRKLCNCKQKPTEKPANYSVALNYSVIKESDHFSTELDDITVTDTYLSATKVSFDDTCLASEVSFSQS

CC(Cc1ccccc1)NCCCCl (stereo unspecified)
not listed: [18] | [19]
inactive: all other assays above

N#CN
not listed: [7] | [13] | [18] | [19]
inactive: all other assays above

Cn1c(CCCC(=O)O)nc2cc(N(CCCl)CCCl)ccc21
not listed: [7] | [10] | [13] | [16]
inactive: all other assays above

CCN(CC)C1CCCCC1
not listed: [7] | [12] | [14] | [18]
inactive: all other assays above

CC(C)N(Cc1ccccc1)C(=O)C(C)(C)C
not listed: [6] | [12] | [15] | [17]
inactive: all other assays above

CC[C@@H](CO)NC(=O)[C@@H]1C=C2c3cccc4c3c(cn4C)C[C@H]2N(C)C1
not listed: [7] | [18]
inactive: all other assays above

CCNP(=S)(OC)O/C(C)=C/C(=O)OC(C)C (stereo unspecified)
not listed: [7] | [10] | [17] | [18] | [19]
inactive: all other assays above

O=C(NC(O)C(Cl)(Cl)Cl)NC(O)C(Cl)(Cl)Cl (stereo unspecified)
not listed: [7] | [9] | [18]
inactive: all other assays above

CCC1(c2ccccc2)CCC(=O)NC1=O (stereo unspecified)
not listed: [16] | [18]
inactive: all other assays above
